Measured values: PubChem BioAssay (NCI)
The panel holds about 79,000 compounds, 15% with a hit somewhere; the sample as a whole holds those more often. Activity calls are given as the source filed them. No stated cut-off is given here; in the data, active means growth inhibition above about 70%; inactive means the rest.

How the values were obtained:
[1] = NCI Yeast Anticancer Drug Screen. Data for the wt1 strain (AID 149);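 further: 0% = growth of vehicle-treated wt1 cultures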; conditions: S. cerevisiae wt1 strain (SPY 50644) growth inhibition, hits give high values
In short: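 Vehicle-normalised growth inhibition; strain wt1; compound exposure.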

[2] = NCI Yeast Anticancer Drug Screen. Data for the rad50EPP+ strain (AID 151);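 further: 0% = growth of vehicle-treated control cultures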; conditions: S. cerevisiae rad50 mutant strain, hits give high values
In short: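 Growth inhibition read against vehicle controls in rad50EPP+ yeast, a strain altered in DNA damage repair, after compound exposure.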

[3] = NCI Yeast Anticancer Drug Screen. Data for the mgt1 strain (AID 153); conditions: S. cerevisiae mgt1 mutant growth inhibition, hits give high values
In short: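 mgt1 yeast grown with test compound; read-out is growth inhibition versus vehicle-treated cultures.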

[4] = NCI Yeast Anticancer Drug Screen. Data for the rad50 strain (AID 155);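 further: 0% = growth of vehicle-only cultures of the same strain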; conditions: S. cerevisiae rad50 strain growth inhibition, hits give high values
In short: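 A DNA repair-deficient yeast mutant serves as the test organism; compound-induced growth inhibition is calculated against vehicle-treated cells.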

[5] = NCI Yeast Anticancer Drug Screen. Data for the mec2-1 strain (AID 157); conditions: S. cerevisiae mec2-1 strain, hits give high values
In short: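 Yeast mec2-1 mutant treated with compound. Readout: growth inhibition vs vehicle controls.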

[6] = NCI Yeast Anticancer Drug Screen. Data for the rad14 strain (AID 159);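 further: 0% = growth of vehicle-treated control cultures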; conditions: S. cerevisiae rad14 strain growth inhibition, hits give high values
In short: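 Vehicle-treated cultures served as the baseline for growth inhibition of a DNA repair-mutant yeast strain exposed to each compound.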

[7] = NCI Yeast Anticancer Drug Screen. Data for the sgs1 mgt1 strain (AID 161);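 further: 0% = growth of cultures given vehicle only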; conditions: S. cerevisiae sgs1 mgt1 strain, hits give high values
In short: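 Read-out: growth inhibition vs vehicle controls. Cells: mutant yeast strain deficient in DNA damage repair.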

[8] = NCI Yeast Anticancer Drug Screen. Data for the CLN2oe strain (AID 163);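 further: 0% = growth of vehicle-only control cultures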; conditions: S. cerevisiae CLN2oe strain, hits give high values
In short: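 Read-out: yeast growth inhibition, expressed relative to vehicle-only controls. The strain bears an engineered cell-cycle alteration.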

[9] = NCI Yeast Anticancer Drug Screen. Data for the cln2 rad14 strain (AID 165);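 further: 0% = growth equal to vehicle treated cultures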; conditions: S. cerevisiae cln2 rad14 strain, hits give high values
In short: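 cln2 rad14 yeast strain; compound exposure; growth inhibition read vs vehicle controls.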

[10] = NCI Yeast Anticancer Drug Screen. Data for the bub3 strain (AID 167); conditions: S. cerevisiae bub3 mutant strain, hits give high values
In short: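 Inhibition values come from growth of compound-treated mutant yeast normalised to vehicle-treated controls.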

[11] = NCI Yeast Anticancer Drug Screen. Data for the wt2 strain (AID 169);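 further: 0% = growth of vehicle-treated yeast cultures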; conditions: S. cerevisiae wt2 strain growth inhibition, hits give high values
In short: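 Read-out: growth inhibition versus vehicle-treated control cultures after compound exposure of the yeast strain.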

[12] = NCI Yeast Anticancer Drug Screen. Data for the mlh1 strain (AID 171);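 further: 0% = growth of vehicle-treated control cultures of the same strain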; conditions: S. cerevisiae mlh1 strain growth inhibition, hits give high values
In short: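 Read-out: growth inhibition versus vehicle controls. Strain: engineered yeast with a defined DNA repair or cell cycle defect, compound-treated.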

[13] = NCI Yeast Anticancer Drug Screen. Data for the sgs1 strain (AID 173);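 further: 0% = growth of vehicle-only control cultures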; conditions: S. cerevisiae sgs1 mutant, hits give high values
In short: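 Read-out: yeast growth inhibition relative to vehicle controls, following compound exposure of a strain with a defined DNA repair/cell cycle alteration.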

[14] = NCI Yeast Anticancer Drug Screen. Data for the mlh1 rad18 strain (AID 175); conditions: S. cerevisiae mlh1 rad18 strain growth inhibition, hits give high values
In short: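 Yeast w/ defined DNA-repair lesions; compound exposure; growth vs vehicle controls → % inhibition.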

[15] = NCI Yeast Anticancer Drug Screen. Data for the rad18 strain (AID 177); conditions: S. cerevisiae rad18 mutant growth inhibition, hits give high values
In short: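 Readout: growth inhibition vs vehicle controls. Cells: genetically altered yeast strain, DNA repair defect.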

[16] = at 5.0 µM (retest, dose inferred, filed as 0.5)
[17] = at 50.0 µM (retest, dose inferred, filed as 5.0)

Measured: growth inhibition

NNc1ccccc1Cl
active: [1]; at 3.7 µM 73% | [1]; at 11.0 µM 81% | [1]; at 33.0 µM 95% | [1]; at 100.0 µM 97% | [2]; at 3.7 µM 80% | [2]; at 11.0 µM 92% | [2]; at 33.0 µM 95% | [2]; at 100.0 µM 94% | [3]; at 11.0 µM 79% | [3]; at 33.0 µM 96% | [3]; at 100.0 µM 96% | [4]; at 3.7 µM 83% | [4]; at 11.0 µM 80% | [4]; at 33.0 µM 96% | [4]; [17] 97% | [4]; at 50.0 µM 89.2% | [4]; at 100.0 µM 97% | [5]; at 11.0 µM 84% | [5]; at 33.0 µM 97% | [5]; [17] 99% | [5]; at 50.0 µM 90.7% | [5]; at 100.0 µM 97% | [6]; at 11.0 µM 76% | [6]; at 33.0 µM 96% | [6]; at 100.0 µM 96% | [7]; [17] 96% | [7]; at 50.0 µM 92.3% | [8]; at 3.7 µM 93% | [8]; at 11.0 µM 96% | [8]; at 33.0 µM 97% | [8]; at 100.0 µM 98% | [9]; [17] 98% | [9]; at 50.0 µM 89.5% | [10]; at 3.7 µM 89% | [10]; [16] 86% | [10]; at 11.0 µM 93% | [10]; at 33.0 µM 97% | [10]; [17] 98% | [10]; at 50.0 µM 89.5% | [10]; at 100.0 µM 97% | [11]; at 11.0 µM 83% | [11]; at 33.0 µM 96% | [11]; at 100.0 µM 96% | [12]; at 3.7 µM 80% | [12]; at 11.0 µM 89% | [12]; at 33.0 µM 97% | [12]; at 100.0 µM 97% | [13]; at 3.7 µM 86% | [13]; at 11.0 µM 90% | [13]; at 33.0 µM 96% | [13]; at 100.0 µM 97% | [14]; [16] 82% | [14]; [17] 97% | [14]; at 50.0 µM 88.2% | [15]; at 3.7 µM 86% | [15]; at 11.0 µM 84% | [15]; at 33.0 µM 95% | [15]; at 100.0 µM 97%
inactive: [1]; at 1.2 µM 40% | [2]; at 1.2 µM 56% | [3]; at 1.2 µM 25% | [3]; at 3.7 µM 42% | [4]; at 1.2 µM 39% | [4]; [16] 21% | [5]; at 1.2 µM 19% | [5]; at 3.7 µM 68% | [5]; [16] -8% | [6]; at 1.2 µM 23% | [6]; at 3.7 µM 29% | [7]; [16] 11% | [8]; at 1.2 µM 60% | [9]; [16] 41% | [10]; at 1.2 µM 38% | [11]; at 1.2 µM 42% | [11]; at 3.7 µM 66% | [12]; at 1.2 µM 44% | [13]; at 1.2 µM 47% | [15]; at 1.2 µM 46%
